The sample as a whole holds a higher share of hits than the screen did.
BL2 CD40 inh: CD40 pathway inhibition in BL2 cells; BL2 NF-kB luciferase reporter, CD40L-induced, 4 h; inhibition, % at 10 µM; 0.94% of 83,000 active;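 active = mean inhibition of at least 50% with a set share of replicates also reaching that level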;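 also: 0% = neutral control wells and 100% = IKK inhibitor VII at 50 µM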
An asterisk follows results filed as active; [ ] = another dose, or the depositor's remark.

SMILES	BL2 CD40 inh
Oc1cc2c(cc1C(c1ccc(Br)cc1)N1CCCC1)OCO2 (centres undefined)	86*
Cc1ccc(CN2CC(C(=O)Nc3ncc(C)s3)CC2=O)cc1 (centres undefined)	78*
O=C(C[C@@H]1C[C@H]2c3cc(NC(=O)NC4CCCC4)ccc3O[C@H]2[C@H](CO)O1)NCc1ccccc1F	12[25 µM]
Nc1ncnc2nc(-c3ccc(N4CCOCC4)nc3)cc(-c3cccc(Br)c3)c12	-20[25 µM]
Cc1ccnc(Nc2nc3ccccc3o2)n1	68*
Cc1ccc(S(=O)(=O)N2C[C@@H]3N[C@H](C2)C3c2ccc(-c3cccc(C#N)c3)cc2)cc1 (some centres undefined)	21[25 µM]
N#C[C@@H]1[C@H](c2ccc(C#CC3CCCCC3)cc2)[C@H](CO)N1C(=O)Nc1ccc(F)cc1	84*[25 µM]
O=C(c1ccccc1)c1ccc(OCC(O)CNCc2ccc(F)cc2)cc1 (centres undefined)	10
CN1C(=O)c2ccccc2C(O)c2ccccc21 (centres undefined)	15
O=C(Nc1ccc2c(c1)[C@@H]1C[C@H](CC(=O)N3CCc4ccccc4C3)O[C@H](CO)[C@@H]1O2)C1CCOCC1	-6[25 µM]
COc1ccc2oc(C(=O)NCC(c3ccco3)N(C)C)c(C)c2c1 (centres undefined)	1
C[C@@H]1CN(C)C(=O)Cc2cc(N(C)C)ccc2O[C@H]1CN(C)S(C)(=O)=O	8
CC(C)NC(=O)Nc1cccc2c1O[C@H](CN(C)C(=O)Nc1ccccc1)[C@H](C)CN([C@H](C)CO)C2=O	-12[25 µM]
N#C[C@H]1[C@H](c2ccc(C#Cc3ccc(F)cc3)cc2)[C@H](CO)N1C(=O)C1CCC1	28[25 µM]
Cc1c(C#N)c(N)nc(Cl)c1C#N	3
O=C(COC(=O)c1ccccc1[N+](=O)[O-])c1ccc(C2CCCCC2)cc1	91*
COc1ccc(-c2ccc3n(c2=O)C[C@@H]2[C@@H](CO)[C@H](C(=O)NCC4CC4)N(C(=O)NC(C)C)[C@H]32)cc1	-14[25 µM]
Cc1cccc(-c2ccc(C3[C@H]4CNC[C@@H]3N4CC3CCOCC3)cc2)c1 (some centres undefined)	3[25 µM]
COc1ccc(C(=O)O/N=C(/C)c2cccs2)cc1	59*
C[C@H]1CN([C@@H](C)CO)C(=O)c2ccccc2-c2ccccc2CO[C@@H]1CN(C)Cc1ccccc1C(F)(F)F	66*[25 µM]
CCCNC(=O)[C@@H]1[C@@H](CO)[C@@H]2Cn3c(ccc(-c4ccc(OC)cc4)c3=O)[C@H]1N2CC	1[25 µM]
C[C@@H]1CN([C@H](C)CO)C(=O)c2cc(NC(=O)CCN3CCOCC3)ccc2O[C@H]1CN(C)S(=O)(=O)c1cccs1	1[25 µM]
c1ccc2oc(C3=NNC(=NC4CC4)SC3)cc2c1	66*
O=C(C[C@@H]1C[C@H]2c3cc(NS(=O)(=O)c4ccc(F)cc4)ccc3O[C@H]2[C@@H](CO)O1)NC1CCCC1	-4
C[C@H]1CN([C@@H](C)CO)C(=O)c2c(c3ccccc3n2C)-c2ccccc2CO[C@H]1CN(C)C(=O)c1cc(Cl)cc(Cl)c1	44[25 µM]
SMILES	BL2 CD40 inh
CCCn1c(=O)c2ccccc2n2c(SCCOc3ccccc3)nnc12	-3
Cc1noc(C)c1NC(=O)N1C[C@H](O)COC[C@H]2O[C@@H](CC(=O)N[C@H]3CCN(Cc4ccccc4)C3)CC[C@@H]21	-2[25 µM]
c1ccc(OCCSc2nnc3sc4ccccc4n23)cc1	87*
Cc1onc(-c2ccccc2)c1C(=O)Oc1ccccc1	12
CC(=O)N1[C@H](CO)[C@H](c2ccc(-c3ccccc3)cc2)[C@@H]1CNC(=O)C1CC1	2
O=C(N[C@H]1CC[C@H](CCn2cc(C3(O)CCCC3)nn2)O[C@H]1CO)C1CCCC1	-3
N#Cc1ccc(-c2ccc3c(c2)[C@@H]2[C@@H](CCN2C(=O)C2CC2)[C@H](CO)N3)cc1	2
O=C(CC1CC1)N1CC(=O)N2[C@H](C1)[C@H](c1ccc(/C=C/c3ccccc3)cc1)[C@@H]2CO	7[25 µM]
C[C@@H]1CN([C@H](C)CO)C(=O)c2c(c3ccccc3n2C)-c2ccccc2CO[C@@H]1CN(C)Cc1ccc2c(c1)OCCN2C	5
O=S(=O)(/C(=C\c1ccc(C(F)(F)F)cc1)c1nc2ccccc2[nH]1)c1ccccc1	60*
CO[C@H]1CN(C)C(=O)c2cc(NC(=O)c3ccc4c(c3)OCO4)ccc2OC[C@H](C)N(CCC(F)(F)F)C[C@H]1C	16[25 µM]
COCc1nnc(NC(=O)C2CC(=O)N(c3ccc(C)c(Cl)c3)C2)s1 (centres undefined)	1
O=C(C[C@@H]1CC[C@@H]2[C@H](COC[C@H](O)CN2Cc2ccc3c(c2)OCO3)O1)N1CCCCC1	4[25 µM]
CCNC(=O)[C@@H]1[C@@H](CO)[C@@H]2Cn3c(ccc(C4=CCCCC4)c3=O)[C@H]1N2CCC(F)(F)F	5[25 µM]
O=C(COC(=O)c1cc([N+](=O)[O-])ccc1N1CCOCC1)Nc1cc(F)ccc1F	-10
COc1ccc(-c2ccc([C@@H]3[C@@H](CO)N(C(=O)c4cccc(F)c4)[C@H]3C#N)cc2)cc1	-18[25 µM]
Cc1ccc2nc(N(CCN3CCOCC3)C(=O)CCS(=O)(=O)c3ccccc3)sc2c1	-33
Cc1ccnc(NC(=O)c2cc3ccccc3o2)c1	88*
CN1C(=O)c2cc(NS(=O)(=O)c3ccccc3F)ccc2OC[C@H]2O[C@@H](CC(=O)NC3Cc4ccccc4C3)CC[C@@H]21	10[25 µM]
O=C(c1ccc(-c2ccc([N+](=O)[O-])cc2)o1)N1CCCCCCC1	-3
CC(C)(C)[C@H](N)C(=O)N[C@H]1CCC2C3CC=C4C[C@@H](O)CC[C@]4(C)C3CC[C@@]21C (some centres undefined)	103*
O=C(C[C@@H]1CC[C@H]2NC[C@H](O)COC[C@@H]2O1)Nc1ccc(-c2ccccc2)cc1	-6[25 µM]
O=C(c1cnccn1)N1CC(=O)N2[C@H](CO)[C@@H](c3ccc(C#CC4CCCC4)cc3)[C@@H]2C1	-2
O=S(=O)(Nc1nc2ccccc2[nH]1)c1ccccc1	10
O=C(c1cccc(F)c1)N1CC[C@@H]2[C@@H](CO)Nc3ccc(-c4ccc(F)cc4)cc3[C@@H]21	-7
SMILES	BL2 CD40 inh
CC(=O)c1ccc(-c2cnc3c(NC=O)cc(-c4ccc(N5CCN(C)CC5)cc4)cn23)cc1	-25
N#C[C@@H]1[C@H](c2ccc(C#CC3CCCC3)cc2)[C@H](CO)N1C(=O)Nc1ccc(F)cc1	0
COc1cccc(S(=O)(=O)N(C)C[C@@H]2OCc3ccccc3-c3ccccc3C(=O)N([C@H](C)CO)C[C@H]2C)c1	3[25 µM]
CN1C(=O)c2cc(NC(=O)C3CC3)ccc2OC[C@@H]2O[C@H](CC(=O)O)CC[C@@H]21	-4
O=C(O)CCC(=O)c1ccc2c(c1)OCCO2	-13
Cc1ccc(Nc2ncccc2C(=O)O)cc1C	-63
C[C@@H]1CN([C@@H](C)CO)C(=O)c2c(c3ccccc3n2C)-c2ccccc2CO[C@@H]1CN(C)Cc1ccc(C(F)(F)F)cc1	3
NC(=S)NN=Cc1nccc2c(C(F)(F)C(F)(F)C(F)(F)F)cccc12	31
Cc1cc(NC(=O)c2cc(-c3ccccc3)on2)no1	-49
COc1cccc(-c2ccc3c(c2)[C@H]2[C@H](CCN2C(=O)C2CCC2)[C@H](CO)N3)c1	-24

Screening results from PubChem.
